# HP1b binding inh: HTS for Inhibitors of HP1-beta Chromodomain Interactions with Methylated Histone Tails. Chromobox protein homolog 1 (Homo sapiens), P83916. 0.56% of 390,000 active. AlphaScreen HP1-beta / biotin-H3K9me3 peptide binding. Potency, µM (titrated, usually from 114 µM), inactives show at the top dose activity change, negative = inhibition, hits mostly inhibitors; also: potency is read from the fitted curve at half-maximal effect; nearly all actives have a fitted effect of over 70% in size
#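 Compound inhibition of the preformed complex between 50 nM HP1-beta and 50 nM biotinylated H3K9me3 peptide was read by AlphaScreen. Buffer was PBS pH 7.4 with 0.01% Tween-20. Incubations ran 30 min at room temperature, with 10 ug/mL donor/acceptor beads.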
# JMJD2A Tudor inh: qHTS Assay for Inhibitors of JMJD2A-Tudor Domain; 4.4% of 390,000 active; AlphaScreen JMJD2A-Tudor / H3K4me3 peptide binding; Lysine-specific demethylase 4A (Homo sapiens), O75164; Potency, µM (highest dose often 114 µM), for the others: at the highest dose activity change, negative = inhibition, hits mostly inhibitors; also: potency is read from the fitted curve at half-maximal effect; % is scaled to controls: 0 for no effect and ±100 for the full control effect; nearly all actives have a fitted effect of over 50% in size
# Six1-Eya2 blk: qHTS Assay for Inhibitors of the Six1/Eya2 Interaction; 0.56% of 360,000 active; AlphaScreen GST-Six1/His-Eya2 binding, biochemical; stronger effect = lower value; Homeobox protein SIX1 (Homo sapiens) + Protein phosphatase EYA2 (Homo sapiens), …; activity change, % (concentration not given with the values); AID 651725, 2012; in the data active = activity change below about -65%; inconclusive = mostly about -30% to -63%; also: % is scaled to controls: 0 for no effect and ±100 for the full control effect
# Target sequence (O00167 whole entry, looked up): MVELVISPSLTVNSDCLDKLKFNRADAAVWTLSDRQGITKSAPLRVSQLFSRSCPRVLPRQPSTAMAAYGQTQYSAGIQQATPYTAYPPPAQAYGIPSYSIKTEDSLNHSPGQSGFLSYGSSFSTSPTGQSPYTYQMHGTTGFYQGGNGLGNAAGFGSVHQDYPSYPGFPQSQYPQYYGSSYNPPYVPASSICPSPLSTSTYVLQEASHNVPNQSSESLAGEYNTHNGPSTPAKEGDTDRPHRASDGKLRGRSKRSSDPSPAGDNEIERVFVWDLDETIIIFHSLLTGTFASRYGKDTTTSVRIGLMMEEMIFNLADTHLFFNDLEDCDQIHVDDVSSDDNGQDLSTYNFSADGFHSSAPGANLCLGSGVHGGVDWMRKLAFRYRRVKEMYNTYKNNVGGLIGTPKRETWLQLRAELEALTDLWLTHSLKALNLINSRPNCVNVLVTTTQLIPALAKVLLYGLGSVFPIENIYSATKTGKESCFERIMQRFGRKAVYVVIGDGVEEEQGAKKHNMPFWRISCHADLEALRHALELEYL
# Target sequence (Q15475 whole entry, looked up): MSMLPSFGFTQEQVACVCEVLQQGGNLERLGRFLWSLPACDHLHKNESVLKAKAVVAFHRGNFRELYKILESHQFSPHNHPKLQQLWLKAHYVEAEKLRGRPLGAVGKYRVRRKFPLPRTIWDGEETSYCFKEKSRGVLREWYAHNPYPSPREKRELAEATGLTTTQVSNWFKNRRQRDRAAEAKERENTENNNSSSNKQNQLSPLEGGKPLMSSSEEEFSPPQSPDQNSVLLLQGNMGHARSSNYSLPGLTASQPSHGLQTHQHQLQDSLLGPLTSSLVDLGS
#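 Homogeneous AlphaScreen proximity assay pairing GST-Six1 with His-tagged Eya2 (added as 5X mix: 250 nM and 500 nM) in 50 mM Tris pH 8.0, 300 mM NaCl, 1 mM TCEP. Glutathione donor and nickel acceptor beads; 1 h, 37 °C, dark.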
# BAZ2B block: qHTS Assay for Inhibitors of BAZ2B | Bromodomain adjacent to zinc finger domain protein 2B (Homo sapiens), Q9UIF8 | AlphaScreen BAZ2B-H3K14Ac peptide displacement | Potency, µM (titrated, usually from 114 µM), for inactives: top-dose activity change, negative = inhibition, most hits filed as inhibitors | 4.4% of 360,000 active | AID 504333, 2011; also: potency is read from the fitted curve at half-maximal effect; % is scaled to controls: 0 for no effect and ±100 for the full control effect; nearly all actives have a fitted effect of over 60% in size
#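 In this displacement format the biotinylated H3(5-23) peptide acetylated at Lys14 serves as ligand at 50 nM, with BAZ2B at 50 nM in PBS pH 7.4 containing 0.01% Tween-20. Donor and acceptor beads are 10 ug/mL final.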
# CtBP-E1A blk: qHTS Assay for Inhibitors of the CtBP/E1A Interaction | CtBP / adenovirus E1A interaction (AlphaScreen) | AlphaScreen GST-E1A/His-CtBP binding, 1536-well; stronger effect = lower value | activity change, % (concentration not given with the values) | 0.49% of 340,000 active | AID 651724, 2012; in the data active = activity change below about -65%; inconclusive = mostly about -30% to -63%; also: % is scaled to controls: 0 for no effect and ±100 for the full control effect
#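 Protein mix (5X: 125 nM each GST-E1A, His-CtBP) was incubated with pinned compound 2 h at 37 deg C in dark, in 50 mM Tris pH 8.0 buffer with 300 mM NaCl. Glutathione donor and nickel acceptor beads followed; AlphaScreen signal read after 1 h.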
# G9a inh: qHTS Assay for Inhibitors of Histone Lysine Methyltransferase G9a. Histone-lysine N-methyltransferase EHMT2 (Homo sapiens), Q96KQ7. G9a H3K9 monomethylation, AlphaScreen, 2 h. Potency, µM (titrated, usually from 102 µM), without a hit: at the highest dose activity, negative = inhibition, usual class: inhibitors. 8.8% of 350,000 active. AID 504332, 2011; also: potency is read from the fitted curve at half-maximal effect; % is scaled to controls: 0 for no effect and ±100 for the full control effect; nearly all actives have a fitted effect of over 75% in size
#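 Signal arises when biotinylated H3K9 peptide, once monomethylated, bridges streptavidin donor and antibody-captured acceptor beads. Enzyme at 20 nM was preincubated 15 min with test compounds; peptide 500 nM and SAM 20 uM then reacted for 2 h.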
# The depositor's hits bear a star; u = inconclusive; x = not tested or not shown; ! = not active in a repeat; [ ] = another dose, or the depositor's remark. A selection: hits, their analogues and other compounds. The true share with any hit is near 10%. Unless noted, calls follow the shape of the dose curve; as a rule, active = well fitted inhibition curve with a large enough effect; inconclusive = small, poorly fitted or top-dose-only effect; inactive = no such curve, though single readings can be large or run the other way.
SMILES,HP1b binding inh,JMJD2A Tudor inh,Six1-Eya2 blk,BAZ2B block,CtBP-E1A blk,G9a inh
CC(=O)C1=C(O)C(=O)N(CCCO)C1c1ccccc1 (stereo unspecified),5.0%,u,3.4,u,7.8,u
Cc1ccc(CNC(=O)CCSCc2ccc(C)cc2)cc1,37.3%,2.4%,3.6,7.7%,7.0,-2.6%
CCCOc1ccc(-c2nonc2NC(=O)c2ccco2)cc1OCCC,54.1%,-1.0%,x,-3.7%,x,-0.8%[59 µM]
CCN1C(=O)/C(=C/c2nc3ccccc3c(=O)[nH]2)c2ccccc21,13.1%,-8.2%,-6.4,-29.4%,-7.9,-1.7%[59 µM]
Cc1ccc(CNC(=O)/C=C/c2ccc(Br)o2)cc1,15.6%,-2.4%,4.2,u,-10.9,1.41µM*
O=C(Nn1c(C2CCC2)nc2ccccc2c1=O)c1cccs1,23.6%,-14.0%,2.1,-17.0%,0.0,-39.5%
CCOC(=O)C1CCN(Cc2ccc(OC)cc2OC)CC1,u,1.78µM*,-0.5,u,-5.4,u
Cc1ccc(S(=O)(=O)COCCN2CCN(S(=O)(=O)c3ccc(C)cc3)CCC2=O)cc1,x,x,x,x,x,-50.0%[59 µM]
CC1CCc2c(sc3nnn(Cc4cccc(C(=O)OC(C)C)c4)c(=O)c23)C1 (stereo unspecified),35.1%,5.7%,x,3.3%,x,17.8µM*
COc1ccc2ccccc2c1CNC(=O)CC1C(=O)NCCN1CC(C)C (stereo unspecified),16.2%[57 µM],-19.9%,-3.9,-8.3%,-6.4,44.7µM*
Cc1ccc(-n2c(SCCN)nnc2-c2cccc(C)c2)cc1,42.9%,-16.2%[11.4 µM],-2.3,79.4µM*,-9.3,4.8%[59 µM]
CCOC(=O)Cn1c(=O)n(CC2CCCO2)c2nc(-c3ccccc3F)nc(C(N)=O)c21 (stereo unspecified),13.2%[57 µM],-16.9%,x,-12.7%,x,6.9%[59 µM]
OCCN1CCN(CC(O)COc2ccc3ccccc3c2)CC1 (stereo unspecified),25.1%,-33.1%,-4.6,2.7%,0.0,u
N#CC1=C(N)Oc2cc(Nc3ccccc3)ccc2C1c1ccncc1 (stereo unspecified),-24.2%,79.4µM*,-5.8,u,-3.5,x
O=S(=O)(NCC(c1ccco1)N1CCN(c2ccccc2F)CC1)c1ccccc1 (stereo unspecified),-5.3%,-34.2%,-1.9,-31.0%,-4.3,0.7%[59 µM]
Nn1c(COc2cccc(Br)c2)nnc1SCC(=O)N1CCc2ccccc2C1,52.3%,-15.7%,-0.4,-10.3%,1.7,39.8µM*
CCCC1=NN(c2ccc([N+](=O)[O-])cc2)C(=O)/C1=C\N(C)C,16.9%,-10.1%,-4.0,-30.1%,1.7,u
CCC(=O)c1ccc2c(c1)N(CCCN(C)C)c1ccccc1S2,4.6%,-32.4%,2.8,x,1.4,14.1µM*!
COC(=O)c1ccc(C2/C(=C(/O)c3ccc4c(c3)CC(C)O4)C(=O)C(=O)N2CCN2CCOCC2)cc1 (stereo unspecified),45.7%,u,6.2,-16.9%[57.1 µM],-0.5,50.1µM*
COC(=O)c1ccc(-c2ccc(OC)c(C3C4C=CCC(C)C4C(=O)N3Cc3ccccc3)c2)cc1 (stereo unspecified),15.4%,-24.8%,x,x,x,x
O=S(=O)(NCc1ccccn1)c1ccc2ccccc2c1,24.1%,-7.0%,-7.4,0.3%,-6.1,12.9%
CCOc1ccccc1CN1CCNC(=O)C1CC(=O)NCCCn1cccn1 (stereo unspecified),51.5%,-11.7%,4.0,u,0.8,79.4µM*
Cc1cccc(N2CSC3=C(C#N)C(c4ccc(C)o4)CC(=O)N3C2)c1 (stereo unspecified),x,x,x,44.7µM*,x,3.55µM*
CCOc1ccccc1N1C(=O)c2ccccc2N/C1=C\N1CCN(C(=O)c2ccco2)CC1,69.0%,-12.9%,x,x,x,x
CCCCOc1ccc(C(=O)OCC(=O)c2c(N)n(C)c(=O)n(C)c2=O)cc1,16.5%,-18.3%,-2.2,x,-9.9,x

# Bioassay records deposited in PubChem by National Center for Advancing Translational Sciences (NCATS).
